From PubChem BioAssay (NCATS)
Records with an inconclusive call do not appear. Calls of active or inactive are those of the source. Unless noted, calls come from the whole dose curve; as a rule, active = well fitted cell-killing curve with a large enough effect; inconclusive = small, poorly fitted or top-dose-only effect, or effect the other way; inactive = no such curve, though single readings can be large or run the other way.

Experiments:
[1] = Quantitative High-Throughput drug screen in 47 multiple myeloma cell lines against the NCATS MIPE library collection: UTMC2_PLB cell viability assay (AID 1919868); details: CellTiter-Glo ATP luminescence, 48 h; viability (% of DMSO control): at 45.8 µM (top of the series) unless noted; note: nearly all actives have a fitted effect of over 55% in size
Procedure, shortened: (§1)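 Myeloma cells (500/well) treated with MIPE 4.0 compounds for 48 h at 37 °C, 5% CO2. Viability read as ATP via CellTiter-Glo luminescence after 5 min at RT; DMSO-only wells = 100%, media-only = 0% viability.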

[2] = Quantitative High-Throughput drug screen in 47 multiple myeloma cell lines against the NCATS MIPE library collection: PE2_PLB cell viability assay (AID 1919869); note: nearly all actives have a fitted effect of over 35% in size
Procedure, shortened: as §1

[3] = Quantitative High-Throughput drug screen in 47 multiple myeloma cell lines against the NCATS MIPE library collection: PCM6_Riken cell viability assay (AID 1919870); note: nearly all actives have a fitted effect of over 30% in size
Procedure, shortened: as §1

[4] = Quantitative High-Throughput drug screen in 47 multiple myeloma cell lines against the NCATS MIPE library collection: RPMI8226_ATCC cell viability assay (AID 1919871); note: nearly all actives have a fitted effect of over 30% in size
Procedure, shortened: as §1

[5] = Quantitative High-Throughput drug screen in 47 multiple myeloma cell lines against the NCATS MIPE library collection: OPM2_DSMZ cell viability assay (AID 1919872); note: nearly all actives have a fitted effect of over 30% in size
Procedure, shortened: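 Luminescent ATP measurement with CellTiter-Glo gives viability, scaled between DMSO-only wells (100%) and media-only wells (0%). Cells, 500 per well, faced library compounds for 48 hours at 37C.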

[6] = Quantitative High-Throughput drug screen in 47 multiple myeloma cell lines against the NCATS MIPE library collection: KMS28BM_JCRB cell viability assay (AID 1919874); note: nearly all actives have a fitted effect of over 35% in size
Procedure, shortened: as §1

[7] = qHTS drug screen for cell cycle checkpoint inhibitors in PARPi-resistant BRCA-mutant ovarian cancer cell lines. (AID 1963452; calls by dose curve); details: PEO1/OlaR viability, CellTiter-Glo luminescence, 96 h; for Z-AUC: stronger effect = lower value
Procedure, shortened: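 PEO1, PEO4 and PEO1/OlaR ovarian cancer cells, 600 per well, exposed 96 h at 37C to a dilution series. Viability read by CellTiter-Glo luminescence, normalized to DMSO and empty wells; activity summarized as Z-AUC.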

[8] = qHTS for identification of novel therapeutic agents for treatment of microphthalmiaassociated transcription factor (MiT) renal cell carcinoma (RCC) (AID 1963991; calls by dose curve); details: CellTiter-Glo, 48 h; for Potency: active = Z-AUC below -0.8 in all three lines; for z-score: stronger effect = lower value
Procedure, shortened: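 Viability of three TFE3-fusion renal carcinoma lines measured by CellTiter-Glo after 48 h treatment with each of 1912 compounds at 11 concentrations. Responses scaled between DMSO (100%) and empty wells (0%) before curve fitting.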

[9] = Quantitative High-Throughput drug screen in 47 multiple myeloma cell lines against the NCATS MIPE library collection: KMS11_JCRBsus cell viability assay (AID 1919873); note: nearly all actives have a fitted effect of over 50% in size
Procedure, shortened: as §1

[10] = measured here: PEO1 parental Z-AUC
[11] = TFE3-RCC UOK109 viability, measured here: UOK109 Z-AUC
[12] = TFE3-RCC viability, measured here: UOK124 Z-AUC
[13] = TFE3-RCC viability, measured here: UOK145 Z-AUC
Potency is the fitted concentration of half-maximal effect.

Compound | Potency [1] | Potency [2] | Potency [3] | Potency [4] | Potency [5] | Potency [6] | Z-AUC [7] | Z-AUC [7, 10] | Z-AUC ([7]; measured here: PEO4 Z-AUC) | Potency ([8]; TFE3-RCC UOK109 viability) | z-score [8, 11] | z-score [8, 12] | z-score [8, 13] | Potency [9] | Potency [7]
Cc1c(CN2CCN(S(C)(=O)=O)CC2)sc2c(N3CCOCC3)nc(-c3cnc(N)nc3)nc12 | 26.4 nM (active) | 37.2 nM (active) | 418 nM (active) | 16.6 nM (active) | 105 nM (active) | 13.2 nM (active) | 0.0284 (inactive) | 0.564 | 0.402 | 83.3 nM (active) | -2.2 | -2.43 | -2.46 |  | 
Cc1cc(C(=O)N2CCN(c3cccc(Cl)c3)CC2)n(-c2ccccc2)n1 | 833 nM (active) | 3720 nM (active) | 9350 nM (active) | 5900 nM (active) |  | 132 nM (active) | -1.51 (inactive) | -1.82 | -1.79 |  |  |  |  |  | 
CN1CCN(c2ccc3nc(-c4c(N)c5c(F)cccc5[nH]c4=O)[nH]c3c2)CC1 | 5900 nM (active) | 5260 nM (active) | 2640 nM (active) | 29600 nM (active) |  | 14800 nM (active) | -0.169 (inactive) | -0.682 | -0.379 |  |  |  |  | 10500 nM (active) | 
O=C(C=Cc1cccc(S(=O)(=O)Nc2ccccc2)c1)NO | 1080 nM (active) | 3820 nM (active) | 2410 nM (active) | 3400 nM (active) | 3820 nM (active) | 1360 nM (active) |  |  |  |  |  |  |  |  | 
Cn1c2ccccc2c2c3c(c4c5ccccc5n(CCC#N)c4c21)CNC3=O | 2640 nM (active) | 1870 nM (active) | 1870 nM (active) | 20900 nM (active) | 11800 nM (active) |  | -0.442 (inactive) | -1.02 | -1.08 | 7430 nM (active) | -0.993 | -2.34 | -1.2 |  | 
CCN(CC)CCNC(=O)c1ccc2nc(-c3ccccc3)c(-c3ccc(CN4CCC(n5c(=O)[nH]c6ccccc65)CC4)cc3)nc2c1 | 1320 nM (active) | 1050 nM (active) | 332 nM (active) | 20900 nM (active) |  | 16600 nM (active) | -1.13 (inactive) | -1.23 | -1.53 |  |  |  |  | 2350 nM (active) | 
CN1CC[C@@H](c2c(O)cc(O)c3c(=O)cc(-c4ccccc4Cl)oc23)[C@@H](O)C1 | 83.3 nM (active) | 66.2 nM (active) | 83.3 nM (active) | 235 nM (active) |  | 93.5 nM (active) | -0.536 (inactive) | -1.36 | -1.16 | 118 nM (active) | -2.54 | -1.53 | -2.13 | 66.2 nM (active) | 
CCn1cc(-c2ccnc3[nH]c(-c4cccc(CN(C)C)c4)cc23)c(-c2ccc(NC(=O)N(C)C)cc2)n1 | 743 nM (active) | 11800 nM (active) | 9350 nM (active) |  | 11800 nM (active) | 6620 nM (active) |  | -1.7 | -1.88 |  |  |  |  | 833 nM (active) | 2450 nM (active)
Cc1ccc(NC(=O)C2(c3ccc4c(c3)OC(F)(F)O4)CC2)nc1-c1cccc(C(=O)O)c1 | 83.3 nM (active) | 105 nM (active) | 33.2 nM (active) | 93.5 nM (active) |  | 41.8 nM (active) | 0.456 (inactive) | 0.813 | 0.515 | 235 nM (active) | -2.27 | -1.92 | -1.79 | 46.9 nM (active) | 
CN1CCN(Cc2ccc(NC(=O)Nc3ccc(Oc4cc(NC(=O)C5CC5)ncn4)cc3)cc2C(F)(F)F)CC1 | 132 nM (active) | 148 nM (active) | 105 nM (active) |  | 526 nM (active) | 209 nM (active) | -1.5 (inactive) | -2.15 | -1.93 |  |  |  |  | 235 nM (active) | 
CC(C)c1ccc(Cn2ccc3c4c(N)nc(NC5CC5)nc4ccc32)cc1 | 1870 nM (active) | 2350 nM (active) | 5900 nM (active) | 14800 nM (active) |  | 1660 nM (active) | -1.65 (inactive) | -2.21 | -2.38 |  |  |  |  | 1050 nM (active) | 
COc1ccc(F)c(F)c1C(=O)c1cnc(NC2CCN(S(C)(=O)=O)CC2)nc1N | 2350 nM (active) | 2090 nM (active) | 743 nM (active) | 2960 nM (active) |  | 3320 nM (active) |  | -1.69 | -1.31 |  |  |  |  | 1480 nM (active) | 871 nM (active)
Nc1ncnc2c1c(-c1cccc(OCc3ccccc3)c1)cn2C1CC(CN2CCCC2)C1 (stereo not given) | 66.2 nM (active) | 1660 nM (active) | 7430 nM (active) | 2960 nM (active) | 14800 nM (active) | 526 nM (active) | -0.938 (inactive) | -0.783 | -1.2 |  |  |  |  |  | 
Nc1nccc(Oc2ccc(NC(=O)c3c[nH]cc(-c4ccc(F)cc4)c3=O)cc2F)c1Cl | 29600 nM (active) | 18700 nM (active) | 18700 nM (active) | 20900 nM (active) |  | 20900 nM (active) | -0.747 (inactive) | -0.587 | -1.14 |  |  |  |  |  | 
Cc1ccc(C(=O)Nc2cccc(C(F)(F)F)c2)cc1-c1ccc2nc(NCCN3CCOCC3)ncc2c1 | 5900 nM (active) | 4690 nM (active) | 5900 nM (active) |  | 18700 nM (active) | 18700 nM (active) | 0.224 (inactive) | -0.409 | -0.0261 |  |  |  |  | 2960 nM (active) | 
